From the supplement of paper PMC13380429 come the findings set out here.

This assay relates to Vero E6 infected with SARS-CoV-2. Put plainly: morphology score (similarity to uninfected cells); higher = more like uninfected cells. Particulars: 24 h.
For `c1ccc2[nH]c(-c3cscn3)nc2c1` [tiabendazole] (10 µM), the morphology score was determined as 0.157. As for `CCC[C@H](N[C@@H](C)C(=O)N1[C@H](C(=O)O)C[C@@H]2CCCC[C@@H]21)C(=O)OCC` [perindopril] (10 µM), the morphology score was 0.104. The value for `O=C(O)CCCC[C@@H]1SC[C@@H]2NC(=O)N[C@@H]21` [biotin] (10 µM) was -0.0202; that for `N[C@@H](CSS(=O)(=O)O)C(=O)O` [S-sulfo-L-cysteine] (10 µM) was 0.254; that for `Nc1nc(OCC2CCCCC2)c2nc[nH]c2n1` (10 µM) was 0.0911. Consider `O=C(O)c1cccnc1Nc1cccc(C(F)(F)F)c1` [niflumic-acid] (10 µM), for which the morphology score turned out to be 0.127. The value for `CCOC(=O)c1ccc(OC(=O)CCCCCNC(=N)N)cc1` [gabexate] (10 µM) was 0.0775. `O=C1O[C@H]([C@@H](O)CO)C([O-])=C1O.[Na+]` [sodium-ascorbate] (10 µM) registered a morphology score of 0.159.

In turn, `Nc1[nH]cnc2ncnc1-2` [adenine] (10 µM) gave a morphology score of 0.0482.

`Cc1cc(C)cc(C(=O)O[C@H]2C[C@H]3CC[C@@H](C2)N3C)c1` [tropanyl-3,5-dimethylbenzoate] (10 µM) registered a morphology score of 0.23. `Cc1[nH]c(/C=C2\C(=O)Nc3ccc(S(=O)(=O)N(C)c4cccc(Cl)c4)cc32)c(C)c1C(=O)N1CCN(C)CC1` (10 µM): the morphology score amounted to 0.493. For `NCCCC(O)(P(=O)(O)O)P(=O)(O)O` [alendronate] (10 µM), the morphology score was 0.102. As to `CCOC(=O)[C@@]1(CCCCCCOc2ccc(Cl)cc2)CO1` [etomoxir] (10 µM), the morphology score is -0.0546. In turn, `O=C(O)Cc1ccc(OCCNC[C@H](O)c2ccccc2)cc1` (10 µM) showed a morphology score of -0.102. The value for `CCCN(CCC)C1Cc2cc(OC)c(OC)cc2C1` (10 µM) was 0.231. `Nc1nc2c(c(N3CCNCC3)n1)CCC1=C2[C@@H]2CCCC[C@@H]2O1` (10 µM) had a morphology score of 0.247. As for `CCO[C@@H]1OC(=O)C[C@@H]1NC(=O)[C@@H]1CCCN1C(=O)[C@@H](NC(=O)c1ccc(N)c(Cl)c1)C(C)(C)C` (10 µM), the morphology score is 0.0386.

`CC(=O)Nc1ncc([N+](=O)[O-])s1` [nithiamide] (10 µM): the morphology score was 0.0207.

For the molecule `CC(C)(CO)c1cc2cc(NC(=O)C3(c4ccc5c(c4)OC(F)(F)O5)CC3)c(F)cc2n1C[C@@H](O)CO` [tezacaftor] (10 µM), the morphology score was -0.0125. The value for `C[C@@H](O[C@H]1OCCN(Cc2nn(P(=O)(O)O)c(=O)[nH]2)[C@H]1c1ccc(F)cc1)c1cc(C(F)(F)F)cc(C(F)(F)F)c1` [fosaprepitant-dimeglumine] (10 µM) was 0.0215; that for `C#CCC(Cc1cnc2nc(N)nc(N)c2n1)c1ccc(C(=O)N[C@@H](CCC(=O)O)C(=O)O)cc1` (some centres undefined) [pralatrexate] (10 µM) was 0.042.

`N[C@H](Cc1cc(I)c(Oc2ccc(O)c(I)c2)c(I)c1)C(=O)O` [liothyronine-(isomer)] (10 µM) displayed a morphology score of 0.127. The molecule `COc1ccc2c(c1)/C(=C/c1cnc[nH]1)C(=O)N2` (0.833333 µM) registered a morphology score of -0.0607. The molecule `O=C(Nc1ccccc1)Nc1ccc(-c2ccc(C(=O)[C@@H]3CCC[C@@H]3C(=O)O)cc2)cc1` (10 µM) registered a morphology score of 0.202. On to `CN(Cc1ccc(C(C)(C)C)cc1)Cc1cccc2ccccc12` [butenafine] (10 µM), for which the morphology score came out at 0.502. The value for `C[C@@H](O)[C@@H]1NC(=O)[C@H](CCCCN)NC(=O)[C@@H](Cc2c[nH]c3ccccc23)NC(=O)[C@H](Cc2ccccc2)NC(=O)[C@@H](NC(=O)[C@H](N)Cc2ccccc2)CSSC[C@@H](C(=O)N[C@H](CO)[C@@H](C)O)NC1=O` [octreotide] (10 µM) was 0.0589; that for `COc1cc2c(cc1OC)[C@H](C)NCC2` [Isoquinoline,-6,7-dimethoxy-1-methyl-1,2,3,4-tetrahydro,] (10 µM) was 0.0205; that for `Cc1ccc2nc(NCCN)c3ncc(C)n3c2c1` (0.833333 µM) was -0.353. In turn, `COCC1=C(C(=O)O)N2C(=O)[C@@H](NC(=O)/C(=N\OC)c3csc(N)n3)[C@H]2SC1` [cefpodoxime] (10 µM) came in with a morphology score of 0.105. The value for `O=C(O)c1cc(O)c2c(c1)[C@H]([C@H]1c3cc(C(=O)O)cc(O)c3C(=O)c3c(O[C@@H]4O[C@H](CO)[C@@H](O)[C@H](O)[C@H]4O)cccc31)c1cccc(O[C@@H]3O[C@H](CO)[C@@H](O)[C@H](O)[C@H]3O)c1C2=O` [sennoside-A] (10 µM) was -0.287; that for `CO/N=C1\C[C@]2(C[C@@H]3C[C@@H](C/C=C(\C)C[C@@H](C)/C=C/C=C4\CO[C@@H]5[C@H](O)C(C)=C[C@@H](C(=O)O3)[C@]45O)O2)O[C@H](/C(C)=C/C(C)C)[C@H]1C` [moxidectin] (10 µM) was 0.272; that for `CCCCC(F)(F)[C@@]1(O)CC[C@H]2[C@@H](CC(=O)[C@@H]2CCCCCCC(=O)O)O1` [lubiprostone] (10 µM) was 0.0116. Take `Cc1ccc(N(CC2=NCCN2)c2cccc(O)c2)cc1` [phentolamine] (10 µM): the morphology score is -0.00261.

`COC(=O)CCc1ccc(OCC(O)CNC(C)C)cc1` (centres undefined) [esmolol] (10 µM) returned a morphology score of -0.00906.

The molecule `CC(C)c1cccc2c1OC(C(C)C)C(=S)N2CC(=O)O` (centres undefined) (10 µM) returned a morphology score of 0.0177. The value for `O=C1c2ccccc2C(Cc2ccncc2)(Cc2ccncc2)c2ccccc21` (10 µM) was -0.0398. `CN1CCN(c2ccc(-c3cccc(CN4CCOCC4)c3)cc2NC(=O)c2c[nH]c(=O)cc2C(F)(F)F)CC1` (10 µM): the morphology score was 0.0309. For `Cc1ncc(C[n+]2csc(CCOP(=O)(O)OP(=O)(O)O)c2C)c(N)n1` [thiamine-pyrophosphate] (10 µM), the morphology score was 0.112. In turn, `CN[C@H](CC(C)C)C(=O)N[C@H]1C(=O)N[C@@H](CC(N)=O)C(=O)N[C@H]2C(=O)N[C@H]3C(=O)N[C@H](C(=O)N[C@H](C(=O)O)c4cc(O)cc(O)c4-c4cc3ccc4O)[C@H](O[C@H]3C[C@](C)(N)[C@@H](O)[C@H](C)O3)c3ccc(c(Cl)c3)Oc3cc2cc(c3O[C@@H]2O[C@H](CO)[C@@H](O)[C@H](O)[C@H]2O[C@H]2C[C@](C)(NCc3ccc(-c4ccc(Cl)cc4)cc3)[C@@H](O)[C@H](C)O2)Oc2ccc(cc2Cl)[C@H]1O` [oritavancin] (10 µM) came in with a morphology score of 0.0399.
